# Measles inh: inhibitors of measles virus growth in cells, primary screen, measles RdRp inhibitor project, cell-based, single point, HTS; infected Vero cells, GFP fluorescence, 64 h; stronger effect = lower value; z-score (concentration not given with the values); 33,000 tested, 0.1% active; in the data active means z-score below about -3
# * = called active by the depositor. The full list was thinned out, with hits kept by preference.
SMILES,Measles inh
COc1ccccc1OCCCCCCN1CCOCC1,-0.57
COCCn1c(=O)[nH]c2cc(C(=O)NCCN3CCN(c4ccccc4)CC3)ccc2c1=O,-3.6*
Cc1cccc(C(=O)Nc2sc3c(c2C(=O)Nc2ccccc2Cl)CCCC3)c1,-4.4*
Clc1cccc(-n2cc(-c3ccccc3)c3c(NC4CCCC4)ncnc32)c1,3.4
CCCCOC(=O)c1ccccc1N1C(=O)C2C3CCC(C3)C2C1=O (configuration not stated),-0.03
CCCCN(Cc1ccccc1)S(=O)(=O)c1ccc2nc(-c3ccccc3)[nH]c2c1,0.11
CC(C)CCNC(=O)CSc1nc2ccsc2c(=O)n1Cc1ccc2c(c1)OCO2,-0.28
CCn1c(COc2ccccc2C)nc2ccccc21,-0.28
COCCNC(=O)CSc1nc2cc3c(cc2c(=O)n1Cc1ccco1)OCO3,2.3
CC(=O)Oc1cccc2cccnc12,-0.4
Cn1c(Cl)cnc1C1CC(c2cc(Cl)ccc2O)=NN1 (configuration not stated),-1.6
Cc1ccc(-c2nnc(SCC#CCOC(=O)c3ccco3)o2)cc1,-0.5
CCOc1ccccc1NC(=O)CN1C(=O)C2C3C=CC(C3)C2C1=O (configuration not stated),1.3
O=C(Nc1cccnc1)c1cc(-c2cccs2)nc2ccccc12,0.73
CCC(C)NC(=O)c1ccc2c(=O)n(CCN(CC)CC)c(=S)[nH]c2c1 (configuration not stated),-0.88
COc1ccc(-c2nnc(NC(=O)c3ccc(C(C)(C)C)cc3)s2)cc1OC,1.3

# High-throughput results (PubChem BioAssay)
